Data published in PubChem BioAssay (Tox21).
Records with an inconclusive call do not appear. A number with no mark means an inactive call. Activity calls are given as the source filed them. Calls follow the shape of the full dose curve. Non-standard residues stand in square brackets, D forms with d. Residues, ends and D or L forms follow the SMILES beside them. pGlu = O=C1CC[C@@H](C(=O)O)N1; Thz = O=C(O)[C@@H]1CSCN1
% is scaled to controls: 0 for no effect and ±100 for the full control effect; potency is read from the fitted curve at half-maximal effect.

Assay: qHTS assay to identify small molecule antagonists of the estrogen receptor alpha (ER-alpha) signaling pathway using the BG1 cell line (AID 743080);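 also: BG1 cells stimulated with 17beta-estradiol alongside compound; nearly all actives have a fitted effect of over 25% in size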
Details: BG1Luc4E2 ERE-luciferase antagonist mode, luminescence; series mostly up to 70.3 µM; activity change, negative = inhibition: at the top concentration
Text: National Center for Advancing Translational Sciences [NCATS]
NIH Chemical Genomics Center [NCGC]
U.S. Environmental Protection Agency [EPA]
National Institutes of Environmental Health Sciences [NIEHS]
National Toxicology Program [NTP]
U.S. Food and Drug Administration [FDA]
Estrogen receptor (ER), a nuclear hormone receptor, plays an important role in development, metabolic homeostasis and reproduction. Endocrine disrupting chemicals (EDCs) and their interactions with steroid hormone receptors like ER causes disruption of normal endocrine function. Therefore, it is important to understand the effect of environmental chemicals on the ER signaling pathway. To identify ER antagonists, BG1-Luc-4E2 cell line (provided by Dr. Michael Denison from University of California) has been used to screen the Tox21 10K compound library. BG1Luc4E2 cell line endogenously expresses full-length ER-alpha and is stably transfected with a plasmid containing four estrogen responsive elements (ERE) upstream of a luciferase reporter gene.
Tox21 Assay Protocol Summary:
BG1-Luc-4E2 cells were cultured in phenol red free assay medium containing 10% charcoal stripped FBS for 5 days before the assay was performed. The cells were dispensed at 4,000 cells/4 uL of assay medium per well into white wall/solid-bottom 1536-well plates using a Multidrop Combi (ThermoFisher Scientific, Waltham, MA) dispenser. The assay plates were incubated at a 37C and 5% CO2 for 24 h, and then 23 nL of compounds dissolved in DMSO, positive controls or DMSO only was transferred to the assay plate using a Pintool station (Kalypsys, San Diego, CA), followed by addition of 1 uL of 17beta-estradiol in assay medium using a Flying Reagent Dispenser (Aurora Discovery, San Diego, CA). After the plates were incubated at 37 C and 5% CO2 for 21.5 h, 1 uL of CellTiter-Fluor reagent (Promega, Madison, WI) of measuring cytotoxicity was added using Flying Reagent Dispenser (FRD) to each well. The assay plates were incubated at 37 C and 5% CO2 for additional 30 min and the fluorescence intensity was quantified by a ViewLux plate reader (PerkinElmer, Shelton, CT). For measuring luciferase reporter gene activity, 4 uL of ONE-Glo reagent (Promega) was added to each plate using an FRD and luminescence was quantified by a ViewLux plate reader after 30 min incubation at room temperature.
In the case of CC(C)(CO)[C@@H](O)C(=O)NCCCC(=O)O, the “activity change, negative = inhibition” value is reported as 3.24%. For CC(C)CCC[C@@H](C)[C@H]1CC(=O)C2=C3CC[C@H]4C[C@@H](O)CC[C@]4(C)[C@H]3CC[C@@]21C, the “activity change, negative = inhibition” value was 3.27%. With COC(=O)C1=C(C)NC(C)=C(C(=O)O[C@H]2CCN(Cc3ccccc3)C2)[C@H]1c1cccc([N+](=O)[O-])c1 the “activity change, negative = inhibition” value was 5.98%. With O=C(COc1ccc(Cl)cc1)OCCNC12CC3CC(CC(C3)C1)C2 the “activity change, negative = inhibition” value was 1.71%. In the case of COCC(=O)Nc1cc(Sc2ccccc2)ccc1N=C(NC(=O)OC)NC(=O)OC, the “activity change, negative = inhibition” value is reported as 18.1%. For C#CCOc1ccc2c(C)cc(=O)oc2c1, the “activity change, negative = inhibition” value was 22.8%. With NCCCC[C@H](NC(=O)[C@@H]1CCCN1C(=O)[C@@H]1CSSC[C@H](N)C(=O)N[C@@H](Cc2ccccc2)C(=O)N[C@@H](Cc2ccccc2)C(=O)N[C@@H](CCC(N)=O)C(=O)N[C@@H](CC(N)=O)C(=O)N1)C(=O)NCC(N)=O the “activity change, negative = inhibition” value was 0.233%. In the case of C[C@]12CCC(=O)C[C@@H]1CC[C@@H]1[C@@H]2CC[C@]2(C)C=CC[C@@H]12, the “activity change, negative = inhibition” value is reported as 20.3%. In the case of O=C(O)[C@H]1/C(=C/CO)O[C@@H]2CC(=O)N21, the “activity change, negative = inhibition” value is reported as 0%. With Cc1ncc(COP(=O)(O)O)c(CN)c1O the “activity change, negative = inhibition” value was 3.56%. In the case of CC(CN(C)C)CN1c2ccccc2S(=O)(=O)c2ccccc21 (stereo not given), the “activity change, negative = inhibition” value is reported as -0.157%. For CCOC(=O)CCC(=O)O[C@H]1[C@H](O[C@@H]2[C@@H](C)[C@H](O[C@H]3C[C@@](C)(OC)[C@@H](O)[C@H](C)O3)[C@@H](C)C(=O)O[C@H](CC)[C@@](C)(O)[C@H](O)[C@@H](C)C(=O)[C@H](C)C[C@@]2(C)O)O[C@H](C)C[C@@H]1N(C)C, the “activity change, negative = inhibition” value was -24.6%. For CCN1C(=O)NC(c2ccccc2)C1=O (stereo not given), the “activity change, negative = inhibition” value was 2.92% [at 32.5 µM]. With C=CCSSSCC=C the “activity change, negative = inhibition” value was 3.35%. For O=C(O)c1c(Cl)c(Cl)c(Cl)c(Cl)c1-c1c2cc(I)c(=O)c(I)c-2oc2c(I)c(O)c(I)cc12, the “activity change, negative = inhibition” value was -19.2%. In the case of CC(C)(CO)[C@@H](O)C(=O)NCCC(=O)NCCSSCCNC(=O)CCNC(=O)[C@H](O)C(C)(C)CO, the “activity change, negative = inhibition” value is reported as -4.47%. For CO[C@H]1[C@@H](O)[C@H](N)[C@@H](O[C@H]2O[C@H]([C@H](C)N)CC[C@H]2N)[C@H](O)[C@@H]1N(C)C(=O)CN, the “activity change, negative = inhibition” value was 1.19%. In the case of O=C1CC[C@@H](C(=O)N2CSC[C@H]2C(=O)O)N1 ([pGlu]-[Thz]-OH), the “activity change, negative = inhibition” value is reported as 2.15%. In the case of CCCCCCCCCCCCCCCCCC(=O)[O][Al], the “activity change, negative = inhibition” value is reported as 1.92%. For CN[C@H]1CCc2cc(OC)c(OC)c(OC)c2-c2ccc(OC)c(=O)cc21, the Potency was 84.1 nM (active). For CCC(CN)CC(C)CCNCC(O)CNCC(C)CC(CC)CN (stereo not given), the “activity change, negative = inhibition” value was -3.88%. With CCOC(=O)Cc1cccc(-c2cc(CCCCCCc3ccc(O[C@H]4O[C@H](COC(C)=O)[C@@H](OC(C)=O)[C@H](OC(C)=O)[C@@H]4OC(C)=O)c(-c4cccc(CC(=O)OCC)c4)c3)ccc2O[C@H]2O[C@H](COC(C)=O)[C@@H](OC(C)=O)[C@H](OC(C)=O)[C@@H]2OC(C)=O)c1 the “activity change, negative = inhibition” value was 1.39%. With CC(CN1c2ccccc2Sc2ccc(S(=O)(=O)N(C)C)cc21)N(C)C (stereo not given) the “activity change, negative = inhibition” value was 9.41%. For C[C@H](O)[C@H](O)[C@H]1CNc2nc(N)[nH]c(=O)c2N1, the “activity change, negative = inhibition” value was -12.6%. In the case of OC[C@H]1OC([S-])[C@H](O)[C@@H](O)[C@@H]1O.[Au+] (stereo not given in full), the “activity change, negative = inhibition” value is reported as 4.35%. In the case of CC(=O)N[C@@H]1C(O[C@H]2O[C@H](C(=O)O)C(O)[C@H](O)[C@H]2O)[C@H](O)[C@@H](CO)O[C@H]1O[C@@H]1C(C(=O)O)O[C@@H](O[C@H]2[C@H](O)[C@@H](CO)OC(O)[C@@H]2NC(C)=O)[C@H](O)[C@H]1O (stereo not given in full), the “activity change, negative = inhibition” value is reported as 1.7%. In the case of CCCOc1cc(N)ccc1C(=O)OCCN(CC)CC, the “activity change, negative = inhibition” value is reported as -1.21% [at 32.5 µM]. In the case of CC(O)[C@H]1CC[C@H]2[C@@H]3CC[C@@H]4C[C@@H](O)CC[C@]4(C)[C@H]3CC[C@]12C (stereo not given in full), the “activity change, negative = inhibition” value is reported as -1.55%. In the case of O=c1oc2cc(O)ccc2s1, the “activity change, negative = inhibition” value is reported as -8.18%. In the case of COC(=O)[C@H]1[C@H]2C[C@@H]3c4[nH]c5cc(OC)ccc5c4CCN3C[C@H]2C[C@@H](OC(=O)/C=C/c2cc(OC)c(OC)c(OC)c2)[C@@H]1OC, the “activity change, negative = inhibition” value is reported as 0% [at 32.5 µM]. With S=C=Nc1ccc(N=C=S)cc1 the “activity change, negative = inhibition” value was 0.32%. With COc1cc(/C=C/C(=O)N2CCN(CC(=O)N3CCCC3)CC2)cc(OC)c1OC the “activity change, negative = inhibition” value was -10.2%. In the case of CN1CCCC(CN2c3ccccc3Sc3ccccc32)C1 (stereo not given), the “activity change, negative = inhibition” value is reported as -0.306%. For O=C1O[C@H]2[C@H](O)[C@@H]1OC(O)[C@H]2O (stereo not given in full), the “activity change, negative = inhibition” value was -0.839%. With CCc1ccc(S(=O)(=O)O)cc1 the “activity change, negative = inhibition” value was -1.55%. In the case of CCC(=O)O[C@H]1CC[C@H]2[C@@H]3CCc4cc(O)ccc4[C@H]3CC[C@]12C, the “activity change, negative = inhibition” value is reported as -4.13%. In the case of CC(C)(C)C(=O)OCOC(=O)[C@@H]1N2C(=O)[C@@H](N=CN3CCCCCC3)[C@H]2SC1(C)C, the “activity change, negative = inhibition” value is reported as -0.427% [at 32.5 µM]. For CC(=O)Oc1c(C)cc(OCC(O)CNC(C)C)c(C)c1C (stereo not given), the “activity change, negative = inhibition” value was 0.24%. In the case of C#C[C@]1(O)CC[C@H]2[C@@H]3CCC4=CCCC[C@@H]4[C@H]3C(=C)C[C@@]21CC, the “activity change, negative = inhibition” value is reported as 9.37%. In the case of CCOC(=O)[C@@H](N)CS, the “activity change, negative = inhibition” value is reported as -2.38%.
